RE007 growth inh: less growth of the S. pombe RE007 Vpr strain | S. pombe RE007 Vpr strain, BacTiter-Glo ATP luminescence, 24 h | 360,000 compounds, 0.21% hits | Potency, µM (titrated, usually from 92.2 µM), for inactives: at the top dose activity change, negative = less growth, hits mostly inhibitors; active = well fitted falling curve with a large enough effect; inconclusive = small, poorly fitted or top-dose-only effect; inactive = no such curve, though single readings can be large or run the other way; also: nearly all actives have a fitted effect of over 50% in size
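Fission yeast RE007 carrying one integrated HIV-1 vpr copy, seeded at OD 0.01 in PMG+AL medium with 23 nL pinned compound. Grown 24 h at 30 degrees; viability read by BacTiter-Glo luminescence after 5 min.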
AMA1-RON2 inh: AMA1-RON2 (P. falciparum) interaction inhibition; AlphaScreen AMA1-biotinylated RON2 peptide binding; AID 720542; 360,000 compounds, 0.2% hits; Potency, µM (top dose mostly 58.2 µM), for inactives: at the highest dose activity change, negative = inhibition, actives largely listed as inhibitors;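 also: 0% = vehicle wells and -100% = peptide control; nearly all actives have a fitted effect of over 45% in size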
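AMA1 (3D7) with his tag at 25 nM final met compounds first, then biotinylated RON2 peptide at 25 nM; detection used donor plus acceptor beads, 10 µg/mL apiece, read by AlphaScreen after 30 min at room temperature.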
AmpC inh detg: inhibitors of E. coli AmpC beta-lactamase with detergent; P00811; AmpC hydrolysis of nitrocefin, absorbance 480 nm, 0.01% Triton; Potency, µM (top dose mostly 114 µM), inactives show at the top dose activity change, negative = inhibition, actives largely listed as inhibitors; 370,000 compounds, 0.041% hits; AID 485294;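 also: 0% = no-compound wells and -100% = no-enzyme wells; nearly all actives have a fitted effect of over 25% in size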
Target sequence (P00811 whole entry, looked up): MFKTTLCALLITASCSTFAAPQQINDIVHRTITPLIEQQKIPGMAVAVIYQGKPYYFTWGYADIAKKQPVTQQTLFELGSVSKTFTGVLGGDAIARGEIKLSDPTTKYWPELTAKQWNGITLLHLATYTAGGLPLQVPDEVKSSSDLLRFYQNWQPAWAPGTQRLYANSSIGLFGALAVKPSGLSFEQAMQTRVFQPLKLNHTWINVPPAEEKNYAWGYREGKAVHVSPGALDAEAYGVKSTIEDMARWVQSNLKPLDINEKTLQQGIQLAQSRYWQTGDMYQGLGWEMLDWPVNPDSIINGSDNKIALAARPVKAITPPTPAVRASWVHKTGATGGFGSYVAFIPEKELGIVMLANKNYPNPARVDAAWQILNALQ
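20 mM phosphate pH 7.0 + 0.01% (detergent screen) or 0.0001% Triton X-100; 5.3 nM AmpC reagent; cpd preinc 15 min RT; nitrocefin (800 uM stock) to start; A480 q20 s × 4 min; Activity was normalised to no-enzyme and no-compound control wells.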
AmpC no deterg: blocks E. coli AmpC beta-lactamase in detergent-free assay; Potency, µM (highest dose often 57.1 µM), without a hit: at the highest dose activity change, negative = inhibition, most hits filed as inhibitors; 330,000 compounds, 0.52% hits; AID 485341; AmpC nitrocefin hydrolysis, absorbance 480 nm, 0.0001% Triton; P00811;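 also: plate controls were no compound for no effect and no enzyme for full effect; nearly all actives have a fitted effect of over 20% in size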
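AmpC (5.3 nM in the dispensed reagent) in 20 mM phosphate pH 7.0 with 0.01% (detergent screen) or 0.0001% Triton X-100 was preincubated with compounds for 15 min at room temperature. Nitrocefin was then added from an 800 uM solution, and hydrolysis was followed at 480 nm.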
An asterisk follows results filed as active; ? = inconclusive; nt = no result shown; [ ] = remark or other dose. Shown are actives, neighbours in structure and some others; about 0.79% of the full set was active somewhere. Unless noted, calls follow the shape of the dose curve; as a rule, active = well fitted curve in the direction sought with a large enough effect; inconclusive = small, poorly fitted or top-dose-only effect, or another doubt; inactive = no such curve, though single readings can be large; an effect the other way counts as inactive or inconclusive. Unless noted, % is scaled to controls: 0 for no effect and ±100 for the full control effect; potency is read from the fitted curve at half-maximal effect.

SMILES	RE007 growth inh	AMA1-RON2 inh	AmpC inh detg	AmpC no deterg
C/C(Cl)=C/CC1(CN2CCCC2=O)C(=O)NC(=O)NC1=O	-5%	14%	28µM*	3%
O=C(Cn1c(=O)sc2ccccc21)NCc1ccccn1	-2%	14%	?	45µM*
NS(=O)(=O)c1ccc(Nc2ccccc2)c([N+](=O)[O-])c1	-11%	-12%	-3%	-20%
O=C(CCN1CCN(c2ccccc2F)CC1)c1ccc(Br)cc1	32µM*	-2%	0%	-4%
Cc1cc2c(cc1NC(=O)c1ccc(C(C)(C)C)cc1)n(C)c(=O)c(=O)n2C	nt	nt	0%	nt
Cc1cccc(N2CCN(C(=O)Cn3sc4nc(C)cc(C)c4c3=O)CC2C)c1 (configuration not stated)	?	-4%	50µM*	-16%
O=C(c1ccco1)N1CCN=C1SCc1ccc(F)cc1	-3%	25%	?	8.9µM*
CCOC(=O)c1ccc(N2C(=O)C=CC2=O)cc1	5.6µM*	1%	1%	-27%
Cc1ccc(N(CC(=O)Nc2ccc(C)c(Cl)c2)S(=O)(=O)c2cccs2)cc1	nt	nt	6%	nt
COc1cccc2c(=O)n(CC(=O)N3CCCc4ccccc43)ccc12	5%	-3%	?	1%
O=C(CSc1nnc(SCc2ccccc2)s1)N/N=C/C=C/c1ccco1	7%	13%	?	11µM*
CC[n+]1ccc(C[n+]2ccccc2)c2ccccc21	-12%	-4%[11.6 µM]	32µM*	?
CCOC(=O)CCC(=O)N1CCNC(=O)C1	5%	-3%	6%	11µM*
O=C(Oc1ccccc1)c1cccc2cccnc12	35µM*	9%	-13%	-5%
CCn1nc(C)cc1-c1nnc(SCC(=O)Nc2ccccc2)n1CCCOC	-12%	-3%	-10%	19%
CN(C)C1(CNC(=O)COc2cccc(Cl)c2)CCCCC1	nt	nt	27%	nt
CCCNC(=O)COC(=O)c1ccccc1C(=O)c1ccc(Cl)c([N+](=O)[O-])c1	11%	13%	?	9%
Cc1cc(O)c(C(=O)/C=C/c2ccc(C(C)C)cc2)c(=O)o1	0%	78%	-5%	13µM*
Cc1ccccc1CNC(=O)c1ccccc1NC(=O)c1nsc2ccccc12	nt	nt	-3%	nt
Nc1nc(-c2ccccc2)c(N=Nc2cccc3ccccc23)s1	-5%	16µM*	-3%	-22%
CC(NC(=O)C1CCN(C(=O)N2CCOc3ccc(Cl)cc32)CC1)c1ccccc1 (configuration not stated)	nt	nt	19%	nt
COc1cc2c(cc1OC)CN(Cc1cc(=O)oc3cc(C)c(C)cc13)CC2	-6%	-14%	-6%	-41%
CN1CCN(C(=O)CC2(CC(=O)O)CCCC2)CC1	4%	-2%	?	-41%
CSc1ccc(CCNC(=O)CCc2c(C)nc3cc(-c4ccccc4)nn3c2C)cc1	nt	nt	-1%	nt
Cc1cc(Br)ccc1NC(=O)c1c(C)oc2ncnc(N3CCCCC3)c12	nt	nt	17%	nt
SMILES	RE007 growth inh	AMA1-RON2 inh	AmpC inh detg	AmpC no deterg
CCn1c(=O)cc(OCC(=O)Nc2nc(C)cs2)c2ccccc21	-1%	-5%	-18%	50µM*
O=[N+]([O-])c1ccc(N/N=C/c2cccc(O)c2O)cc1	5%	-3%	-15%	18µM*
Cc1ccc(NC(=O)C2CCN(c3ncnc4sc(C)c(C)c34)CC2)cc1S(=O)(=O)N(C)C	8%	-3%	?	28µM*
CC(=O)C(=Nc1ccccc1Cl)NNc1ccc(Cl)cc1	-6%	20µM*	-4%	-27%
CNCc1ccccc1Sc1cc(O)ccc1O	45%	11µM*	?	-33%
Cc1cccc(CNC(=O)c2cnc3c(-c4cccc(C)c4)c(C)nn3c2C)c1	nt	nt	1%	nt
O=C(/C=C/c1ccncc1)c1cc(Cl)ccc1O	-19%	-5%	1%	-2%
N#Cc1ccccc1CSc1nnc(-c2ccc(Br)cc2)o1	nt	nt	0%	nt
Cc1ccc(NC(=O)Cn2cc3c(n2)CCCC3)cc1Cl	nt	nt	14%	nt
COc1cc(OC)c2c(-c3ccccc3)cc(=O)oc2c1C(CCN1CCCC(C)C1)c1ccc(N(C)C)cc1 (configuration not stated)	-4%	16µM*	0%	214%
Cc1ccc(S(=O)(=O)ON2C(=O)c3ccccc3C2=O)c(C)c1	2%	-14%	79µM*	-27%
CCCC/C(C)=N/NC(=O)CN(c1ccc(Br)cc1)S(=O)(=O)c1ccccc1	3%	-15%	-7%	-38%
CCOC(=O)Cn1c(=O)oc2cc(S(=O)(=O)N3CCn4c3nc3ccccc34)ccc21	-8%	-10%	-11%	22µM*
O=C1C=CC(=O)N1c1ccc2c(c1)C(NC(=O)C(F)(F)F)c1ccccc1-2 (configuration not stated)	40µM*	2%	nt	nt
CNc1oc(/C=C/c2cc(OC)c(OC)c(OC)c2)nc1C#N	nt	nt	14%	nt
CC(C)(C)OC(=O)N1CCC(c2c(C(=O)NCc3cccs3)cnn2-c2ccc(F)cc2F)CC1	nt	nt	10%	nt
O=C(O)c1ccccc1C(=O)Nc1cccc([N+](=O)[O-])c1	nt	-2%	-4%	-3%
CCN(CC)CCCN(Cc1cc2cc(OC)c(OC)cc2[nH]c1=O)C(=O)Nc1ccccc1	-3%	1%	3%	2%
CN(C)c1ccc(NC(=S)Nc2ccc3c(c2)c(=O)n(C)n3-c2ccc(C(C)(C)C)cc2)cc1	-17%	?	nt	nt
COc1cc(NC(=O)C2=C(C)Nc3nnnn3C2c2ccc(SC)cc2)c(OC)cc1Cl (configuration not stated)	nt	nt	0%	nt
COc1ccc(-n2sc3c(c2=S)-c2cc(OC)ccc2NC3(C)C)cc1	-6%	22µM*	-2%	-31%
Cc1cc2ncn(/N=C/c3ccc([N+](=O)[O-])s3)c2cc1C	13%	-1%	-10%	8%
Cc1ccc(CNc2ccc(-c3nc(-c4ccccn4)no3)cc2[N+](=O)[O-])cc1	nt	nt	16%	nt
CCN1CCCc2cc(CN(CCN3CCOCC3)C(=S)Nc3cccc(C)c3)ccc21	-15%	14µM*	-3%	122%
CCC(C)(NC(=O)c1ccc(=O)[nH]c1)C(=O)NC1CCCC1 (configuration not stated)	-4%	3%	?	2.8µM*

High-throughput results deposited in PubChem by National Center for Advancing Translational Sciences (NCATS).
